# In PubChem BioAssay AID686978 (National Center for Advancing Translational Sciences (NCATS), 2013):
# “And” between values parts separate entries of the source, which are not always exact repeats. Equal entries are not always repeated. In all, about 420,000 compounds went through this assay and about 64,000 (15%) were called active. Not shown: some 27% with an inconclusive outcome. Calls follow the shape of the dose curve; as a rule, active = well fitted inhibition curve with a large enough effect; inconclusive = small, poorly fitted or top-dose-only effect; inactive = flat fitted curve, though single readings scatter. A selection follows. Some compounds were tested as several samples or in several runs, with calls that do not always agree.
# Experiment: qHTS for Inhibitors of human tyrosyl-DNA phosphodiesterase 1 (TDP1): qHTS in cells in absence of CPT; also: nearly all actives have a fitted effect of over 55% in size
# Conditions: DT40 Tdp1-/- hTDP1 cells, no CPT, ATP luminescence, 48 h; activity change, negative = growth inhibition: at 46.2 µM (top of the series)
# How it was run: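 Cells were dispensed at 400 per well, compounds added by pin tool, plates incubated ≥48 hr at 37 °C, then CellTiter-Glo added for 30 min at room temperature before luminescence reading. Line: DT40 Tdp1-/- complemented with hTDP1; camptothecin omitted.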
# % is scaled to controls: 0 for no effect and ±100 for the full control effect; potency is read from the fitted curve at half-maximal effect.
SMILES,"activity change, negative = growth inhibition",Potency
COc1cc(-c2noc(-c3ccc(N4CCCC4)c([N+](=O)[O-])c3)n2)cc(OC)c1OC,,inactive
Cn1c(=O)c2c(-c3ccccc3Br)n(Cc3ccccc3)cc2n(C)c1=O,,18.4 µM (active)
COc1ccccc1CNc1ncnc2ccc(-c3ccc4c(c3)OCO4)cc12,-26.4% (inactive),
O=C(c1ccc(Oc2ccc(Cl)cc2)c([N+](=O)[O-])c1)N1CCCC1,,14.6 µM (active)
O=c1cc(CSc2ccccn2)nc(N2CCN(c3ccccc3)CC2)[nH]1,-11.7% (inactive),
Cc1cccc(NC(=O)c2ccc([N+](=O)[O-])o2)c1,,9.2 µM (active)
CN(Cc1cccnc1)C(=O)c1cc(COc2ccc3ncccc3c2)on1,,8.2 µM (active)
COC(=O)C1(C(=O)OC)C/C=C\CN(S(=O)(=O)c2ccccc2[N+](=O)[O-])CCC1,,16.4 µM (active)
Cc1nc(SCC(=O)Nc2ccc(C(=O)O)cc2)n[nH]1,-3.23% (inactive),
CCc1nc(C)ccc1OCC(=O)N(CC)CC,-10.2% (inactive),
CCOC(=O)c1c(C)c(C(=O)NCCc2ccc(S(N)(=O)=O)cc2)c(C)n1CC,-20.4% (inactive),
CCN1/C(=C/c2ccc3ccc(C)cc3[n+]2CC)Sc2ccccc21,,2.06 µM (active)
C=CCn1cc(-c2cccc(C(F)(F)F)c2)cc(C#N)c1=O,-9.09% (inactive),
O=c1cc(-c2ccccc2)n2c(SCc3ccccc3)nnc2[nH]1,1.75% (inactive),
CCC(C(=O)OC)n1cnc2c(oc3ccccc32)c1=O (stereo not given),8.29% (inactive),
CC(C)(C)CC(=O)Nc1nnc(SCC(=O)NCc2cccs2)s1,-21.9% (inactive),
O=C(Cn1nnc(N2CCCCC2)n1)c1ccc(Cl)c(Cl)c1,-10.8% (inactive),
COc1cc(CN2CCC(n3nccc3NC(=O)CCCc3ccccc3)CC2)ccc1O,1.27% (inactive),
COc1ccc(O)c(/C=N/N=C/c2cccc([N+](=O)[O-])c2)c1,7.16% (inactive),
CCOC(=O)c1sc(=S)n2c1[nH]c(=O)c1ccc(C(=O)OC)cc12,,5.8 µM (active)
COc1ccc(C(=O)CCC(=O)Nc2ccc(Cl)cc2)cc1,20.7% (inactive),
CCNC(=O)CC1C(=O)N(c2ccc(F)cc2)C(=O)N1CCc1sccc1C (stereo not given),-13.8% (inactive),
CC(C)(C)NC(=O)CN1CCC(NC(=O)C23CC4CC(CC(C4)C2)C3)CC1,-4.57% (inactive),
COC(=O)c1c(-c2ccc(C)cc2)csc1N,-19.4% (inactive),
Cc1cccc(C(=O)NNC(=O)c2cccc([N+](=O)[O-])c2)c1,,inactive
Cc1ccc(Nc2nc(N)nc(CSc3nnc(C)s3)n2)cc1,-20.7% (inactive),
CCOC(=O)N1CCN(C(=O)CSc2ccc(Cl)cc2)CC1,-4.08% (inactive),

SMILES,"activity change, negative = growth inhibition",Potency
Cc1ccc(C)c(N2CCN(S(=O)(=O)c3ccc4c(c3)oc(=O)n4C)CC2)c1,-8.78% (inactive),
O=C(NCc1ccc2c(c1)OCO2)C(=O)NCC1OCCN1S(=O)(=O)c1ccc(F)cc1 (stereo not given),-8.46% (inactive),
CC(C)Cc1nnc(N)s1,-14.3% (inactive),
O=C(CSc1cccc2cccnc12)N/N=C/c1cccnc1,,4.11 µM (active)
COc1ccccc1CNC(=O)c1ccc(N(C)S(=O)(=O)c2ccc(C)cc2)cc1,-10.4% (inactive),
O=C(COC(=O)c1ccc(Cl)nc1)NCc1cccs1,2.89% (inactive),
Cc1ccc2nc(N3CCN(C(=O)c4ccco4)CC3)sc2c1,-28.4% (inactive),
COc1ccccc1OCCCC(=O)Nc1ccc2c(c1)OCCO2,-24.4% (inactive),
O=C(NC1CCN(C(=S)NCc2ccco2)CC1)c1ccc(F)cc1,-16.2% (inactive),
Cc1ccc(NC2=C(c3ccc(C(F)(F)F)cc3)C(=O)c3ccccc32)cc1F,,8.2 µM (active)
COc1ccc(C(=O)Nc2ccc3nc(N4CCCCC4)cc(C)c3c2)cc1OC,,14.6 µM (active) and 16.4 µM (active)
O=C(NCCCn1ccnc1)c1ccccc1F,-2.13% (inactive),
CC(C)(C)NC(=O)C(=O)NN=C1CCCCCCC1,3.33% (inactive),
Cc1cccc(C(=O)OCC(=O)NCC(C)C)c1O,-2.49% (inactive),
Cc1ccccc1S(=O)(=O)N1[C@@H](c2cccc(Cl)c2)C(C(=O)O)=CC[C@H]1c1ccc(Cl)cc1,-5.82% (inactive),
CC1CC[C@@]23CCC4(C)[C@@]5(C)CCC6C(C)(C)C(O)CC[C@@]6(C)C5C=C[C@@]4(OC2=O)C3C1C (stereo not given in full),-7.31% (inactive),
Cc1ccc2c(c1)nnc1nnc(SCC(=O)O)n12,,inactive
CCC(=O)Nc1ccc(C(=O)NNC(=O)c2ccc(Cl)cc2)cc1,-2.27% (inactive),
Cc1c(-c2cccc(NC(=O)C(C)(C)C)c2)nc2ncccn12,-3.43% (inactive),
Cc1ccc(F)cc1S(=O)(=O)Nc1cccc(C(=O)N2CCCC(C(N)=O)C2)c1 (stereo not given),18.7% (inactive),
CCOC(=O)c1c(/N=C/c2cc(C)ccc2O)sc2c1CCC2,-29.3% (inactive),
COc1c(C)cc(C(=O)C2CCCN(S(=O)(=O)c3c(C)noc3C)C2)cc1C (stereo not given),,16.4 µM (active)
COc1cccc(-n2ccn(CC(=O)NCc3ccc(C)cc3)c(=O)c2=O)c1,-24% (inactive),
CCOCCCN(C)C1CCN(C(=O)c2oc3ccccc3c2NC(=O)Cc2cccc([N+](=O)[O-])c2)CC1,-13.7% (inactive),
O=C(Nc1cnccn1)c1cccnc1,5.01% (inactive),
COc1ccc(OCC(=O)NNC(=O)C2CCC2)cc1,-5.78% (inactive),
Cc1cccc2sc(N(CCCN(C)C)C(=O)CCS(=O)(=O)c3ccccc3)nc12,,1.64 µM (active)

SMILES,"activity change, negative = growth inhibition",Potency
COCCn1nnnc1CN1CCC(NC(=O)Nc2cccc(OC)c2)CC1,-6.87% (inactive),
COc1cccc(-n2c(Cc3cc(=O)[nH]c(=O)[nH]3)nnc2SCC(=O)Nc2ccccc2)c1,0.566% (inactive),
COc1ccccc1NC(=O)CN1CCN(S(=O)(=O)c2ccc(Br)cc2)CC1,,inactive
CCc1ccc(C2CC(=O)c3c([nH]c(C(=O)OCc4ccc(C)cc4)c3C)C2)cc1 (stereo not given),,7.31 µM (active)
O=S(=O)(c1ccccc1)N1CCC(c2ccccc2)CC1,-16.2% (inactive),
CCOC(=O)c1c(NC(=O)/C(C#N)=C/c2ccccc2)sc2c1CCC2,8.89% (inactive),
Cc1cc(Cl)c(S(=O)(=O)N(C)C)cc1OCC(N)=O,-0.809% (inactive),
Cc1nn2c(NCCN(C)C)c3c(nc2c1-c1ccccc1)CCC3,,25.9 µM (active)
CCc1ccccc1N(CC(=O)NCCSCc1ccco1)S(C)(=O)=O,-5.54% (inactive),
COC(=O)Cc1ccc(OCC(=O)Nc2ccc(OC(F)(F)F)cc2)cc1,0.899% (inactive),
O=C(CCSc1ccccc1)N1CCN(c2ccccc2F)CC1,-14.6% (inactive),
Nc1ccc2nc3c(=O)[nH]c(=S)[nH]c3nc2c1,-13.9% (inactive),
COc1ccccc1C(=O)NCC(=O)OCC(=O)NNC(=O)c1ccc(Br)cc1,-3.83% (inactive),
CCN(CC)C(=O)[C@H]1CC(CC(=O)NCc2ccco2)C(=O)N2CCc3c([nH]c4ccccc34)[C@]12C (stereo not given in full),-17.4% (inactive),
O=C(Cn1ccc(=O)[nH]c1=O)Nc1ccc(C(=O)O)c(O)c1,-0.311% (inactive),
Cc1csc(/N=C/N(C)C)c1C#N,-18% (inactive),
CCc1ccc2oc(-c3ccc(C)c(NC(=O)/C=C/c4ccco4)c3)nc2c1,,18.4 µM (active)
COc1ccc(C(C(=O)NCc2ccccc2)n2c(=O)c(-c3ccccc3)nc3ccccc32)cc1 (stereo not given),,16.4 µM (active)
CCCCn1c(N)c(N(CC(C)C)C(=O)c2ccc(Br)o2)c(=O)[nH]c1=O,-34.5% (inactive),
COc1ccc(C(=O)NCCn2nc(C)cc2C)cc1OC1CCN(C(C)=O)CC1,-18.1% (inactive),
CC1=NNC(=O)C1CCC(=O)N/N=C(\C)c1ccc(Cl)cc1 (stereo not given),-2.58% (inactive),
CC(=O)NC1=NC(=O)CS1,-2.82% (inactive),
Cc1cc(Cl)c(S(=O)(=O)NCC2CCCO2)cc1OCC(N)=O (stereo not given),9.13% (inactive),
C/C(=C(\C#N)C(=O)NCCCN1CCOCC1)N(C)C,-3.07% (inactive),
COc1cc(C(=O)N2CCN(C(=O)COc3cccc(C)c3)CC2)cc(OC)c1OC,-12.4% (inactive),
COc1ccccc1CNc1ncncc1-c1cccnc1,-3.33% (inactive),
CCCc1cc(=O)[nH]c(SCc2cc(=O)oc3c(C)c(C)ccc23)n1,-12.2% (inactive),

SMILES,"activity change, negative = growth inhibition",Potency
CCC(=O)Nc1c(C(=O)N2CCN(c3ccc(F)cc3)CC2)oc2ccccc12,,25.9 µM (active)
CC1(C(=O)NS(=O)(=O)c2cccc(F)c2)CCN1C(=O)Cc1cc(F)ccc1F (stereo not given),8.26% (inactive),
COc1ccccc1-c1cc(C(=O)NCCCn2ccnc2)no1,-15.1% (inactive),
COCc1cc(C)n(CC(=O)NCC2CCCO2)c(=O)c1C#N (stereo not given),8.62% (inactive),
CCNC(=S)NCC,15.3% (inactive),
O=C1c2ccccc2C(=O)C1c1ccccc1F,-1.5% (inactive),
CCOc1ccc(CCNC(=O)COC(=O)C2CCN(c3ccc(C(F)(F)F)cn3)CC2)cc1OCC,-27.3% (inactive),
O=C(COc1coc(CN2CCN(c3ccccc3F)CC2)cc1=O)N1CCc2ccccc21,-1.46% (inactive),
Cc1ccc(SCc2c(C(=O)N/N=C/C3CC=CCC3)nnn2-c2nonc2N)cc1 (stereo not given),-24.7% (inactive),
CC1CC(C)CN(S(=O)(=O)c2cccc(C(=O)N3C(=O)c4cccc(N)c4C3=O)c2)C1 (stereo not given),5.73% (inactive),
O=C(NC(=S)NC1CCSC1=O)c1ccccc1F (stereo not given),-106% (inactive),
CCCCCCC(=O)Nc1nc(C)c(-c2csc(Nc3cccc(OC)c3)n2)s1,,16.4 µM (active)
Cc1c(NC(=O)C(C)Oc2cccc(Cl)c2)c(=O)n(-c2ccccc2)n1C (stereo not given),-5.95% (inactive),
O=C1CC2(CCCCC2)Oc2ccc(OCC(=O)N3CCOCC3)cc21,-23.5% (inactive),
Cc1nc2ccccc2c(=O)n1NC(=O)c1ccccc1,8.1% (inactive),
CCOC(=O)C1CCCN(S(=O)(=O)c2ccc3c(c2)C(C)(C)C(=O)N3C)C1 (stereo not given),-17.4% (inactive),
CC(=O)O[C@]1(C(C)=O)CC[C@H]2[C@@H]3C=C(C)C4=CC(=O)CC[C@]4(C)[C@H]3CC[C@@]21C,,inactive and 23.1 µM (active)
Cc1ccccc1NCC(=O)N/N=C\c1ccc([N+](=O)[O-])s1,,9.2 µM (active)
Cc1cc(C)cc(OCC(=O)Nc2ccc(S(=O)(=O)Nc3ccccn3)cc2)c1,-19.5% (inactive),
C=CCn1c(SCC(=O)NCc2ccccc2)nnc1-c1cc(Br)ccc1O,-18% (inactive),
CC(C)CC(CO)N1CCN(C(=O)c2ccc(Cl)cc2Cl)CCC1=O (stereo not given),,inactive
CC[C@@]1(C(=O)OC)N[C@H](CN(C)C(C)=O)[C@@H]2C(=O)N(C)C(=O)[C@@H]21,-6.42% (inactive),
CCC(C)CN1CCC(CO)(Cc2ccccc2Cl)CC1 (stereo not given),-7.79% (inactive),
COC(=O)C[C@H]1C=C[C@@H](NS(=O)(=O)c2ccc(C)cc2)[C@@H](CO)O1,1.99% (inactive),
